Reference: PubChem BioAssay (NCATS)
Records with an inconclusive call do not appear. Active and inactive are the calls of the source. Unless noted, the call rests on the fitted dose curve.

How the values were obtained:
[1] = Cell Viability - BJ (AID 421); details: BJ fibroblast viability, qHTS;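 further: potency means the concentration at half of the fitted maximal effect; cells exposed to compound for 40 hours at 37 °C before readout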
Procedure, shortened: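 Luminescent ATP signal (CellTiter-Glo, 20 min at room temperature) served as the read-out of viable BJ cells after 40 hours of compound treatment. Responses were scaled between DMSO and 100 uM tamoxifen, and AC50 values were obtained by Hill modeling.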

[2] = Cell Viability - Jurkat (AID 426;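 active means dose-dependent loss of cell ATP signal giving a full or clear fitted curve, ranked by lower potency value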;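 further: potency means the concentration at half of the fitted maximal effect; cells exposed to compound for 40 hours at 37 °C before ATP read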); details: qHTS
Procedure, shortened: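 Cytotoxicity was scored as loss of cellular ATP, measured by luciferase-based luminescence, in Jurkat clone E6-1 cells after 40 h compound treatment; tamoxifen and doxorubicin served as positive controls.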

[3] = Cell Viability - Hek293 (AID 427;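 active means compounds whose dose-response curve shows a full or clear partial loss of cell viability, called from curve shape rather than a numeric limit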;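 further: potency means the concentration at half of the fitted maximal effect; cells exposed to compound for 40 hours at 37 °C before reading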); details: qHTS
Procedure, shortened: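 Luminescent ATP read-out (CellTiter-Glo, 20 min RT) after 40 hr compound exposure at 37 °C in complete medium. Signal normalized to DMSO (basal) and 100 uM tamoxifen (100% inhibition); concentration-response fitted with the standard Hill equation to give AC50.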

[4] = Cell Viability - HepG2 (AID 433); details: qHTS;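 further: potency means the concentration at half of the fitted maximal effect; potency for ATP loss meaning cytotoxicity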
Procedure, shortened: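 Cytotoxicity read as ATP loss (CellTiter-Glo luminescence) after 40 hr compound exposure of HepG2, 1500 cells/well, 37 °C. AC50 by Hill equation; 0% set by DMSO, 100% inhibition by 100 uM tamoxifen.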

[5] = Cell Viability - MRC5 (AID 434); details: MRC5 lung fibroblast viability, qHTS;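 further: potency means the concentration at half of the fitted maximal effect; cells exposed to compound for 40 hours at 37 °C; potency reflects cytotoxicity seen as loss of intracellular ATP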
Procedure, shortened: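 AC50 values come from Hill-equation fits of intracellular ATP loss, measured by CellTiter-Glo luminescence. Normal lung fibroblasts (MRC5) had 40 hr compound treatment at 37 C, normalized between DMSO and 100 uM tamoxifen.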

[6] = Cell Viability - SK-N-SH (AID 435); details: SK-N-SH neuroblastoma cell viability qHTS; further: potency means the concentration at half of the fitted maximal effect
Procedure, shortened: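 qHTS cytotoxicity: CellTiter-Glo ATP luminescence after 40 h compound exposure of human neuroblastoma SK-N-SH cells at 37 °C. AC50 derived by Hill-equation fitting, with DMSO as basal and 100 uM tamoxifen as full inhibition.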

[7] = molecular target: Mitogen-activated protein kinase 10 (Mus musculus) (UniProt Q61831); test: JNK3 AlphaScreen Assay (AID 530; active means well fitted curve in either direction with a large enough effect, not every such curve was filed as active;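 further: kinase came from lysate of stimulated human HepG2 cells; signal reports phosphorylation of biotinylated GST-cJun 1-79 at Ser73 with 10 µM ATP; on the % scale 0 is the no-effect control and ±100 the full control effect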); details: JNK3 lysate, c-Jun phosphorylation; series mostly up to 57.1 µM
Procedure, shortened: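 Kinase buffer: 20 mM Tris-HCl pH 7.6, 10 mM MgCl2, 1 mM DTT, 0.1 mM Na3VO4, 0.01% Tween-20; ATP 10 uM. Substrate biotin-GST-cJun(1-79), enzyme from activated HepG2 lysates. Detection by Ser73 phospho-antibody AlphaScreen.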

[8] = Cell Viability - N2a (AID 540; active means well fitted curve in the direction sought with a large enough effect; an effect the other way counts as inactive or inconclusive;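 further: plate controls were DMSO alone for no effect and tamoxifen control for full effect; nearly all actives have a fitted effect of over 45% in size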); details: N2a mouse neuroblastoma cell viability; activity change, negative = cytotoxicity: at 92.2 µM (top of the series)
Procedure, shortened: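 In this qHTS cytotoxicity screen, ATP-dependent luciferase luminescence reports viable N2a cells after a 40 hr compound exposure in complete culture medium. Potencies are AC50 values from standard Hill equation fits.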

[9] = Cell Viability - NIH 3T3 (AID 541; active means well fitted curve in the direction sought with a large enough effect; an effect the other way counts as inactive or inconclusive;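 further: plate controls were DMSO alone for no effect and tamoxifen positive control for full effect; nearly all actives have a fitted effect of over 25% in size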); details: NIH 3T3 cell viability, qHTS; activity change, negative = cytotoxicity: at 92.2 µM (top of the series)
Procedure, shortened: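 In this cytotoxicity screen, acute toxicity is scored as an ATP drop measured by CellTiter-Glo in NIH 3T3 fibroblasts following a 40 hr, 37 °C incubation with compound.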

[10] = Cell Viability - HUV-EC-C (AID 542; active means well fitted curve in the direction sought with a large enough effect; an effect the other way counts as inactive or inconclusive; further: on the % scale 0 is the no-effect control and ±100 the full control effect; nearly all actives have a fitted effect of over 35% in size); details: HUV-EC-C endothelial cell viability, qHTS; series mostly up to 92.2 µM
Procedure, shortened: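 Concentration-dependent ATP loss in HUV-EC-C cells is the measure. Exposure lasts 40 hr at 37 °C; luminescence follows CellTiter-Glo addition, and Hill fits give AC50.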

Cc1cccc(Br)c1
inactive: Potency [1] > 92 µM | Potency [2] > 92 µM | Potency [3] > 92 µM | Potency [4] > 92 µM | Potency [5] > 92 µM | Potency [6] > 92 µM | outcome [7] | activity change, negative = cytotoxicity [8] -13.7% | Potency [9] | Potency [10]

CCC=O
inactive: Potency [1] > 92 µM | Potency [2] > 92 µM | Potency [3] > 92 µM | Potency [4] > 92 µM | Potency [5] > 92 µM | Potency [6] > 92 µM | outcome [7] | activity change, negative = cytotoxicity [8] 1.92% | Potency [9] | Potency [10]

CCCCOCCOCCSC#N
inactive: Potency [1] > 92 µM | Potency [2] > 92 µM | Potency [3] > 92 µM | Potency [4] > 92 µM | Potency [5] > 92 µM | Potency [6] > 92 µM | outcome [7] | activity change, negative = cytotoxicity [8] 0.328% | Potency [9] | Potency [10]

O=C(O)c1ccc(Cl)cc1Cl
inactive: Potency [1] > 92 µM | Potency [2] > 92 µM | Potency [3] > 92 µM | Potency [4] > 92 µM | Potency [5] > 92 µM | Potency [6] > 92 µM | outcome [7] | activity change, negative = cytotoxicity [8] 7.33% | Potency [9] | Potency [10]

NC(=O)NC(N)=O
inactive: Potency [1] > 92 µM | Potency [2] > 92 µM | Potency [3] > 92 µM | Potency [4] > 92 µM | Potency [5] > 92 µM | Potency [6] > 92 µM | outcome [7] | activity change, negative = cytotoxicity [8] -8.97% | Potency [9] | Potency [10]

O=C(O)c1ccccc1[N+](=O)[O-]
inactive: Potency [1] > 92 µM | Potency [2] > 92 µM | Potency [3] > 92 µM | Potency [4] > 92 µM | Potency [5] > 92 µM | Potency [6] > 92 µM | outcome [7] | activity change, negative = cytotoxicity [8] 4.07% | Potency [9] | Potency [10]

CCc1ccccc1O
inactive: Potency [1] > 92 µM | Potency [2] > 92 µM | Potency [3] > 92 µM | Potency [4] > 92 µM | Potency [5] > 92 µM | Potency [6] > 92 µM | outcome [7] | activity change, negative = cytotoxicity [8] 2.33% | Potency [9] | Potency [10]

Cc1ccc(CO)cc1
inactive: Potency [1] > 92 µM | Potency [2] > 92 µM | Potency [3] > 92 µM | Potency [4] > 92 µM | Potency [5] > 92 µM | Potency [6] > 92 µM | outcome [7] | activity change, negative = cytotoxicity [8] -2.9% | Potency [9] | Potency [10]

CCNc1cc(O)ccc1C
inactive: Potency [1] > 92 µM | Potency [2] > 92 µM | Potency [3] > 92 µM | Potency [4] > 92 µM | Potency [5] > 92 µM | Potency [6] > 92 µM | outcome [7] | activity change, negative = cytotoxicity [8] 4.09% | Potency [9] | Potency [10]

OC1CCCC1
inactive: Potency [1] > 92 µM | Potency [2] > 92 µM | Potency [3] > 92 µM | Potency [4] > 92 µM | Potency [5] > 92 µM | Potency [6] > 92 µM | outcome [7] | activity change, negative = cytotoxicity [8] -9.14% | Potency [9] | Potency [10]

CCCCC(C=O)CC (stereo not given)
inactive: Potency [1] > 92 µM | Potency [2] > 92 µM | Potency [3] > 92 µM | Potency [4] > 92 µM | Potency [5] > 92 µM | Potency [6] > 92 µM | outcome [7] | activity change, negative = cytotoxicity [8] 2.46% | Potency [9] | Potency [10]

CC(C)CO
inactive: Potency [1] > 92 µM | Potency [2] > 92 µM | Potency [3] > 92 µM | Potency [4] > 92 µM | Potency [5] > 92 µM | Potency [6] > 92 µM | outcome [7] | activity change, negative = cytotoxicity [8] 3.29% | Potency [9] | Potency [10]

CCC(C)(C)OC
inactive: Potency [1] > 92 µM | Potency [2] > 92 µM | Potency [3] > 92 µM | Potency [4] > 92 µM | Potency [5] > 92 µM | Potency [6] > 92 µM | outcome [7] | activity change, negative = cytotoxicity [8] -20.8% | Potency [9] | Potency [10]

CCC1CO1 (stereo not given)
inactive: Potency [1] > 92 µM | Potency [2] > 92 µM | Potency [3] > 92 µM | Potency [4] > 92 µM | Potency [5] > 92 µM | Potency [6] > 92 µM | outcome [7] | activity change, negative = cytotoxicity [8] -4.66% | Potency [9] | Potency [10]

C=C(C)C1CC=C(C)C(OC(C)=O)C1 (stereo not given)
inactive: Potency [1] > 92 µM | Potency [2] > 92 µM | Potency [3] > 92 µM | Potency [4] > 92 µM | Potency [5] > 92 µM | Potency [6] > 92 µM | outcome [7] | activity change, negative = cytotoxicity [8] -2.86% | Potency [9] | Potency [10]

Cc1cccc2cccnc12
inactive: Potency [1] > 92 µM | Potency [2] > 92 µM | Potency [3] > 92 µM | Potency [4] > 92 µM | Potency [5] > 92 µM | Potency [6] > 92 µM | outcome [7] | activity change, negative = cytotoxicity [8] -0.348% | Potency [9] | Potency [10]
